Assay results as given in the supplement of paper PMC11732987, “Enantioselective OTUD7B fragment discovery through chemoproteomics screening and high-throughput optimisation” (Communications Chemistry, 2025).
Unmarked numbers belong to inactive results.

Assays:
Experiment in all cases: log2 ratio of Biotin-Ahx-Ub-VS probe labelling (fragment/DMSO); higher = less target engagement (more negative = stronger competition), active = hit call of the paper (q ≤ 0.05, log2 ratio ≤ -1)
Conditions in all cases: compound concentration: 200 uM; treatment time: 3 h
[1] = biological target: UniProt O00507
Chain of UniProt O00507 (O00507 whole entry, the tested form may be a part): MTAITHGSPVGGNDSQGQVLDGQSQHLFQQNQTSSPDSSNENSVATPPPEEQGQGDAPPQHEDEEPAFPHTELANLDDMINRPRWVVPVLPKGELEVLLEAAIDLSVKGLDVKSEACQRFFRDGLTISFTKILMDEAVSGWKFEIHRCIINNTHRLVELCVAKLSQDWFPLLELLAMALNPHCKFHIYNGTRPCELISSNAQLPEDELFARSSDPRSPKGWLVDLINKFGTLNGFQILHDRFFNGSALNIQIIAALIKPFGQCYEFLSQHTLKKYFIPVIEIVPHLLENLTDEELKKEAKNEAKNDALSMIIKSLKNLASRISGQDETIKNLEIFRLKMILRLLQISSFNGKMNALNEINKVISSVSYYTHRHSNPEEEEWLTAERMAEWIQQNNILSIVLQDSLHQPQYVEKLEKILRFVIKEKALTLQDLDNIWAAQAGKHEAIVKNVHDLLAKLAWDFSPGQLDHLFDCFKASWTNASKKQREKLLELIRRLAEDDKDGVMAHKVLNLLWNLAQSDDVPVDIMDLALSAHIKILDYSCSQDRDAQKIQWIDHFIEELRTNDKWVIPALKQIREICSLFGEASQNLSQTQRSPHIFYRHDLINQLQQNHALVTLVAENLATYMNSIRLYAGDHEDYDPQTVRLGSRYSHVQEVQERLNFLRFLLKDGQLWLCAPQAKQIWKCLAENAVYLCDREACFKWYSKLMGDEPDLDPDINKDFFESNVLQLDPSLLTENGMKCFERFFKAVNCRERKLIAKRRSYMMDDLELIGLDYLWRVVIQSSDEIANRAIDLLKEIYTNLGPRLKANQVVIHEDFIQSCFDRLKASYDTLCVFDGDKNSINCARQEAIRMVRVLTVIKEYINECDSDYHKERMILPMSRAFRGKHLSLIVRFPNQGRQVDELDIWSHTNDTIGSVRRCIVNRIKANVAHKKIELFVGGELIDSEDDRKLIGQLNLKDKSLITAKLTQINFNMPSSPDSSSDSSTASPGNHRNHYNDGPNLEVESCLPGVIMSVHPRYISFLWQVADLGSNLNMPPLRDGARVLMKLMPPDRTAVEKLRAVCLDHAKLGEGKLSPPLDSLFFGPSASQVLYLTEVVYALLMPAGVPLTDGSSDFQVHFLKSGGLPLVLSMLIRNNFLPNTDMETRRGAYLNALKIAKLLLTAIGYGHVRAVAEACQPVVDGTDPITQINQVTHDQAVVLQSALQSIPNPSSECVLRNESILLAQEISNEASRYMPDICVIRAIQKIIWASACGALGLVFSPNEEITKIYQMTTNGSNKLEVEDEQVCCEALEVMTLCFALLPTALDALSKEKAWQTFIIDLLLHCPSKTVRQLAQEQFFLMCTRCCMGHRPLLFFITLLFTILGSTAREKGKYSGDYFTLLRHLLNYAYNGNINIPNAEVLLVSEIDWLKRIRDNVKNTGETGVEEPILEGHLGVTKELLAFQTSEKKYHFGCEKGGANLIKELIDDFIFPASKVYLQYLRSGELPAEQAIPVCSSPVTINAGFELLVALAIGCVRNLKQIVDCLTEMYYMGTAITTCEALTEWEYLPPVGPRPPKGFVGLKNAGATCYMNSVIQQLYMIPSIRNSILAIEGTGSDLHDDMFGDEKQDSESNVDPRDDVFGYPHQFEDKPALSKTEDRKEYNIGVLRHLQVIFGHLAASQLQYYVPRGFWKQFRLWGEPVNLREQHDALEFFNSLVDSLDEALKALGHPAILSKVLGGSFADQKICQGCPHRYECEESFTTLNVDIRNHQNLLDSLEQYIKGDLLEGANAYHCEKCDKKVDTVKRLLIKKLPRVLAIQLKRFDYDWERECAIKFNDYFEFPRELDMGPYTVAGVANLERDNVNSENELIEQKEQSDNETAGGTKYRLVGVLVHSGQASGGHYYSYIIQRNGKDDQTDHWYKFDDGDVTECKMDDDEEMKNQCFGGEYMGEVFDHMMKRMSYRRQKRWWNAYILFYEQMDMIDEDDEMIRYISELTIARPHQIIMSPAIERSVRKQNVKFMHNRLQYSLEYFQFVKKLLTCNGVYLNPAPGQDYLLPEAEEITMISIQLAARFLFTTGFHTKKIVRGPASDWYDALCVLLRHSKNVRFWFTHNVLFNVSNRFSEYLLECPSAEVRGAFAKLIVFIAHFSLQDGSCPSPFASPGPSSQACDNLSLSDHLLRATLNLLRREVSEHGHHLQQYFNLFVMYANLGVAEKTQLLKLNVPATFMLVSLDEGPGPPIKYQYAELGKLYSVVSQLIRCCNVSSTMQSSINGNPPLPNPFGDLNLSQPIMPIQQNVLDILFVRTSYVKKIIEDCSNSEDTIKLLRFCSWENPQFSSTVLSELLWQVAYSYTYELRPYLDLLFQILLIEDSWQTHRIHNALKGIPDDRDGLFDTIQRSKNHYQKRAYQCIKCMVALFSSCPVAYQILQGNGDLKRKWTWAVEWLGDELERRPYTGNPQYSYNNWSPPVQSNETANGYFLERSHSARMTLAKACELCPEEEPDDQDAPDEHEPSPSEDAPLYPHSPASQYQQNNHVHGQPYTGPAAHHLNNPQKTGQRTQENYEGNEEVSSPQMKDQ
How it was run: (§1)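 The table lists average log2 ratios of fragment over vehicle, from an unpaired t-test on global-median-normalised Spectronaut label-free quantities. Proteins with ≥2 unique peptides were used. Samples were HEK293T lysate (495 µg) treated in triplicate with fragment at 200 µM or vehicle for 3 h, then with Biotin-Ahx-Ub-VS (0.5 µM final) for 1 h, with labelled DUBs NeutrAvidin-enriched and run by diaPASEF LC-MS/MS.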

[2] = biological target: UniProt P51784
Chain of UniProt P51784 (P51784 whole entry): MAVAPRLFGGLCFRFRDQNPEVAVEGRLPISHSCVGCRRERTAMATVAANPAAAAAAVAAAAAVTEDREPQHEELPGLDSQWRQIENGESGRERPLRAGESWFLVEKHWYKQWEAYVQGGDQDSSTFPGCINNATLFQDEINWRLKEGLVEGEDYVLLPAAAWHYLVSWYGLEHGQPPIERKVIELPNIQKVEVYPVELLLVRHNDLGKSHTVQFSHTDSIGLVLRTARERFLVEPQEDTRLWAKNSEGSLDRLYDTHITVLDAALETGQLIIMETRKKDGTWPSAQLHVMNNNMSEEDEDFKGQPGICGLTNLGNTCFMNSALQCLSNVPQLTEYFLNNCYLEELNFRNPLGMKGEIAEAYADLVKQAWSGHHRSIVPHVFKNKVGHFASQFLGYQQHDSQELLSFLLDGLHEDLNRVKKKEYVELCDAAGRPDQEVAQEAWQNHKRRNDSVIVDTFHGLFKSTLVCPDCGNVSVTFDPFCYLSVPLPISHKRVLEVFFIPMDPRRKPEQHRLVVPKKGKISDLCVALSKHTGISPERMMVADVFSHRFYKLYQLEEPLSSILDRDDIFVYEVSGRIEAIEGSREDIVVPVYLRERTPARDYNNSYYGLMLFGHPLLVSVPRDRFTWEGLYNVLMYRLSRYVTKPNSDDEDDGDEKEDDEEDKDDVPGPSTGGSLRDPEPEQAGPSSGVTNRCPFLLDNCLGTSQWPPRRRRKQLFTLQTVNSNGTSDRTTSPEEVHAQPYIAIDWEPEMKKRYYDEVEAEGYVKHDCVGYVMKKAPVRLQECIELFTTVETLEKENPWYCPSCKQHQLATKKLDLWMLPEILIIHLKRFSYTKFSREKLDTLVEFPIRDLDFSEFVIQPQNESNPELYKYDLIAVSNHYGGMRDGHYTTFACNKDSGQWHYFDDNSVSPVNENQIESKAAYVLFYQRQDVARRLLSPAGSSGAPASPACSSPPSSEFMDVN
How it was run: as §1

[3] = biological target: T1, UniProt Q5T2D3
T1 sequence (whole entry): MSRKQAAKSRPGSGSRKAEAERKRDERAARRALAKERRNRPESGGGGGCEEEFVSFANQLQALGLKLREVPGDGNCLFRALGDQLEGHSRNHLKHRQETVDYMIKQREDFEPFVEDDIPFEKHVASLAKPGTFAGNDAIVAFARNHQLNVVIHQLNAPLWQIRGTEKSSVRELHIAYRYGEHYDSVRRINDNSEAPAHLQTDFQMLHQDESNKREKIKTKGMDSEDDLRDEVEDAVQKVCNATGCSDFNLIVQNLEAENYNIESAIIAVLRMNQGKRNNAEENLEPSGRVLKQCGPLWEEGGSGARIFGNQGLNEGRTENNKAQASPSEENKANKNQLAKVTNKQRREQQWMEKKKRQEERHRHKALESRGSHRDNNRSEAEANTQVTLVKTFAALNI
How it was run: as §1

[4] = biological target: T2, UniProt Q8TE49
T2 sequence (whole entry): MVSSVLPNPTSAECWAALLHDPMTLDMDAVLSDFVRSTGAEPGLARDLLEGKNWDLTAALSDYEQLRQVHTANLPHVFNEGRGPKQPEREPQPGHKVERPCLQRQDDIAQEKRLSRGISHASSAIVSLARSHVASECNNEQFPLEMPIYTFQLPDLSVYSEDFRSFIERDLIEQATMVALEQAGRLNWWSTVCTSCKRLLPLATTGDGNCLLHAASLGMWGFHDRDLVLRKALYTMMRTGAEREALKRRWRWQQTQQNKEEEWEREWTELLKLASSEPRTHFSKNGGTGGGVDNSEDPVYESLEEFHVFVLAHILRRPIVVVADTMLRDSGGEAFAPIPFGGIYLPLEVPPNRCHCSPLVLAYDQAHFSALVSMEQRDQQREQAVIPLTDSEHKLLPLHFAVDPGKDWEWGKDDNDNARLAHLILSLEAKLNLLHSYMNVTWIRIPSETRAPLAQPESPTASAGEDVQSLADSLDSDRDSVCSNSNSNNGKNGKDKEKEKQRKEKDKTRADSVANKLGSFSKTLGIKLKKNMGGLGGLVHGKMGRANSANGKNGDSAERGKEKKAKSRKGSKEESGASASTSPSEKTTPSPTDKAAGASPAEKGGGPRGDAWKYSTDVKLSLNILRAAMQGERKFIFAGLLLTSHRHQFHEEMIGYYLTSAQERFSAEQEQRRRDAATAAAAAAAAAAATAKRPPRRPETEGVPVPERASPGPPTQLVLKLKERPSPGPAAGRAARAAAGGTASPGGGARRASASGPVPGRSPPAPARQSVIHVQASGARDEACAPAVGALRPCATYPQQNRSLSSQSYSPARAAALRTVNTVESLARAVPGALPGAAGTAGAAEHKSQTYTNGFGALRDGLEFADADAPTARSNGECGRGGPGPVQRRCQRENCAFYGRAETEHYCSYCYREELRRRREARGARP
How it was run: as §1

[5] = biological target: T3, UniProt Q9P2H5
T3 sequence (whole entry): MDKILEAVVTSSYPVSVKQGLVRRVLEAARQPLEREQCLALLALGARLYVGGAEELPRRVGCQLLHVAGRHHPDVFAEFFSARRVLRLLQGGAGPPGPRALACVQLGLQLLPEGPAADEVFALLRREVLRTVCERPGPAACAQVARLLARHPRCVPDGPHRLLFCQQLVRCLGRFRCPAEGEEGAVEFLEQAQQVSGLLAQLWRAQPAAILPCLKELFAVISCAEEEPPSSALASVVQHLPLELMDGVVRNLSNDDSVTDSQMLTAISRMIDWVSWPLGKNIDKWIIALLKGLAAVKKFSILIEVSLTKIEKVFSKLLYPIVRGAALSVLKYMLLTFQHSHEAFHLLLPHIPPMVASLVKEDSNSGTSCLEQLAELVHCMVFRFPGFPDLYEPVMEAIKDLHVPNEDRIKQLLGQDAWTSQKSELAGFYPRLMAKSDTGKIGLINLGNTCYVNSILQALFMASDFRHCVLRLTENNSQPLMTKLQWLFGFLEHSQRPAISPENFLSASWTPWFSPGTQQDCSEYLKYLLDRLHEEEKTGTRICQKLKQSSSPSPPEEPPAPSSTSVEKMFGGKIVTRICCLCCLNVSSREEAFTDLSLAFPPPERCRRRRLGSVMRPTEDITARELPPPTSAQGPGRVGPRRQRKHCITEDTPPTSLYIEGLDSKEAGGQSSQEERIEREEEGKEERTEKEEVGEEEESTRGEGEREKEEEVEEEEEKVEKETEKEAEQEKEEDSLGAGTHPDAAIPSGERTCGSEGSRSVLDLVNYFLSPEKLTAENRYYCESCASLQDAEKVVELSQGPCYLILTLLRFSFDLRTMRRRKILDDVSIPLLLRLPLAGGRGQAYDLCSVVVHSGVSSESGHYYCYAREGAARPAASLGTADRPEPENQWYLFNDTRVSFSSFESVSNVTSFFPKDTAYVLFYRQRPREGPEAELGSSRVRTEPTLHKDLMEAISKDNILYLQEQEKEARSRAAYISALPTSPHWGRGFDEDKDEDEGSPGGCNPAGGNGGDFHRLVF
How it was run: as §1

[6] = biological target: T4, UniProt Q9UGI0
T4 sequence (whole entry): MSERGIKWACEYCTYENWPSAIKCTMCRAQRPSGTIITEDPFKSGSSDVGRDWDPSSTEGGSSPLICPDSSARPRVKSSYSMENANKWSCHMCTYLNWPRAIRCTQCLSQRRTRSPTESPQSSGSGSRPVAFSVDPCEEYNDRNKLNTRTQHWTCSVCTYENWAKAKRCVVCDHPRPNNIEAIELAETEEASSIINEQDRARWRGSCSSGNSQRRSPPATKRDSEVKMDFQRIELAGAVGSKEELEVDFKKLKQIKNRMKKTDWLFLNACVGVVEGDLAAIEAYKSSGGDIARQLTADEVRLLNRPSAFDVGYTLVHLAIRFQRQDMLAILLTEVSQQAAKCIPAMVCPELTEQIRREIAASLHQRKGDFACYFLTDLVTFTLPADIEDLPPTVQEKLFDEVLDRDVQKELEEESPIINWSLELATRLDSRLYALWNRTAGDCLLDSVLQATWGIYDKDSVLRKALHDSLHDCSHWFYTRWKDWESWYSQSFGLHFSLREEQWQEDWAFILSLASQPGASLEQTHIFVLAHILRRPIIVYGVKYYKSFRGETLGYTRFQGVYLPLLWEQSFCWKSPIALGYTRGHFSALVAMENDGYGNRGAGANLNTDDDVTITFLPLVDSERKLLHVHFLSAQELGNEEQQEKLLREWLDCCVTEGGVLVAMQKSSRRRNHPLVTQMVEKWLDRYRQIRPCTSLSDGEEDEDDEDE
How it was run: as §1

[7] = biological target: T5, YOD1 (UniProt Q5VVQ6)
T5 sequence (whole entry): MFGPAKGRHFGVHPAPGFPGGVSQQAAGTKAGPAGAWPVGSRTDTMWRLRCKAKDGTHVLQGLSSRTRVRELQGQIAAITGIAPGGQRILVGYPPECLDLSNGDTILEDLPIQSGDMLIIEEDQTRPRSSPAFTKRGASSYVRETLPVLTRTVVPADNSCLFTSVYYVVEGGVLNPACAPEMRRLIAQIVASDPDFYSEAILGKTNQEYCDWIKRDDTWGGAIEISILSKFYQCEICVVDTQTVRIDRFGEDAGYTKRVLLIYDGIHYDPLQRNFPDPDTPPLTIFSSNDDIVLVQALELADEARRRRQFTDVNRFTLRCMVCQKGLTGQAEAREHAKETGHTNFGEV
How it was run: as §1

SMILES	log2 ratio of Biotin-Ahx-Ub-VS probe labelling [1]	log2 ratio of Biotin-Ahx-Ub-VS probe labelling [2]	log2 ratio of Biotin-Ahx-Ub-VS probe labelling [3]	log2 ratio of Biotin-Ahx-Ub-VS probe labelling [4]	log2 ratio of Biotin-Ahx-Ub-VS probe labelling [5]	log2 ratio of Biotin-Ahx-Ub-VS probe labelling [6]	log2 ratio of Biotin-Ahx-Ub-VS probe labelling [7]
O=C(CCl)N[C@H]1CC[C@@H](CO)CC1	-0.725	-0.788	-0.746	-1.32 (active)	-0.775	-0.944	-0.784
CC(NC(=O)CCl)c1cc2n(n1)CCCC2.Cl (centres undefined)	0.229	0.0045	0.0101	-0.631	-0.0486	0.22	-0.00538
Cc1ncc2c(n1)CCN(C(=O)CCl)C2	0.136	0.000874	-0.239	-0.624	-0.422	-0.458	0.165
O=C(CCl)N1CCN2C(=O)CCC2C1 (centres undefined)	0.162	0.195	-0.286	-0.3	-0.168	-0.382	0.182
O=C(CN1CCN(C(=O)CCl)CC1)Nc1cccc(F)c1	0.00838	-0.0576	-0.264	-0.292	-0.486	-0.37	0.0312
Cl.O=C(CCl)N[C@H]1C[C@@H](n2cccn2)C1	-0.599	0.0814	0.0298	-0.369	0.122	-0.284	-0.324
NC(=O)C1CCCN(C(=O)CCl)C1 (centres undefined)	-0.185	-0.0378	0.103	0.0487	-0.0803	-0.698	0.00724
CNC(=O)Cn1cc(NC(=O)CCl)cn1	-0.146	-0.115	-0.427	-0.553	-0.256	-1.09 (active)	-0.252
O=C(CCl)NC1CCCCNC1=O (centres undefined)	-0.323	-0.117	-0.329	-0.574	-0.277	-0.309	-0.218
CN(C)C(=O)c1ccc(NC(=O)CCl)cc1	0.0581	-0.0219	0.0298	0.182	0.102	-0.97	0.0572
O=C(CCl)NCC(=O)N1CCCC1	-0.0296	0.172	-0.355	-0.471	-0.207	-0.151	-0.225
Cl.O=C(CCl)N1CCc2ncncc2C1	-0.362	0.0954	-0.274	-0.964	-0.288	-1.57 (active)	0.055
O=C(CCl)NCc1ccc2c(c1)OCO2	0.0979	0.0895	-0.281	-0.708	-0.288	-0.607	0.157
O=C(CCl)Nc1cc(Cl)ccc1C(=O)O	0.337	0.177	-0.138	-0.2	-0.258	-0.128	0.233
O=C(CCl)NCc1cccc(F)c1	0.176	-0.104	-0.0819	-0.349	0.0328	-0.684	-0.0324
CC(=O)Nc1ccc(NC(=O)CCl)cc1	-0.353	0.016	-0.228	-0.811	-0.0361	-1.31 (active)	-0.229
O=C(CCl)NCc1ccc(N2CCOCC2)c(F)c1	0.631	0.16	-0.134	-0.275	-0.291	-0.051	0.276
Cc1ccc(C)c(NC(=O)CCl)c1	-0.612	-0.335	-0.41	-0.57	-0.295	-0.449	-0.599
O=C(CCl)NCCc1cccc2ccccc12	0.608	0.159	-0.0259	-0.28	0.0801	0.238	0.263
Cc1conc1C1CN(C(=O)CCl)C1	-0.553	-0.677	-0.923	-1.71 (active)	-0.584	-0.885	-1.1 (active)
CC1(NC(=O)CCl)CCS(=O)(=O)C1 (centres undefined)	-0.402	-0.612	-0.858	-1.44 (active)	-0.61	-0.698	-0.754
CCC1c2ccsc2CCN1C(=O)CCl (centres undefined)	-0.266	-0.306	-0.0335	-0.771	-0.118	-0.444	-0.026
